# Screening results deposited in PubChem by National Center for Advancing Translational Sciences (NCATS).
# Cycloheximide cs – affects cycloheximide protein synthesis inhibition readout, counter-screen. cell reporter, cycloheximide protein synthesis inhibition counterscreen. max response, %. actives 12% (n = 300,000). AID 2314; in the data active = max response mostly above about 13%, no sharp cut-off; inactive = mostly below about 14%; also: read at 38.3 µM for the half of the compounds with a filed dose
# Sm TGR block – S. mansoni TGR enzyme inhibition | actives 3% (n = 360,000) | Potency, µM (doses to about 114 µM), actives largely listed as inhibitors | purified TGR, DTNB reduction, TNB absorbance 405 nm | Q962Y6; active = well fitted inhibition curve with a large enough effect; inconclusive = small, poorly fitted or top-dose-only effect; inactive = no such curve, though single readings can be large or run the other way; also: nearly all actives have a fitted effect of over 60% in size
#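 TGR 20 nM + NADPH 100 uM (dispensed conc.), cpd preinc 15 min RT; start with NADPH (500 uM addition) then DTNB (15 mM addition). Kinetic TNB absorbance, 405 nm filter. Four-parameter Hill fit across titration.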
# FMDV inh – blocks foot and mouth disease virus; FMDV antiviral cell-based qHTS; Potency, µM (doses to about 57.9 µM), actives largely listed as inhibitors; actives 1.2% (n = 410,000); AID 1159524; calls by dose curve; tested in HEK293T cells; also: read-out not given here; nearly all actives have a fitted effect of over 45% in size
# Shiga inhibitor – Shiga toxin inhibition; Vero cells, Shiga toxin protein synthesis inhibition reporter; inhibition, % at 38.7 µM; actives 9.2% (n = 290,000); in the data active = inhibition mostly above about 28%, no sharp cut-off; inactive = mostly below about 43%
# Hits are given with their value; 0 = inactive; ? = inconclusive; - = no result shown; [ ] = another dose, or the depositor's remark. In the library only some 12% were active in any assay of this set; here they are far more common.
SMILES,Cycloheximide cs,Sm TGR block,FMDV inh,Shiga inhibitor
COc1ccc(CCC(=O)NCc2nc3cccnc3n2Cc2ccccc2)cc1,-,0,0,-
Oc1c(/C=N/c2ncn[nH]2)ccc2ccccc12,27,32µM,0,66
COc1cccc(/C=C2\CCC(C3CCCC3)C2=O)c1 (centres undefined),51,40µM,0,84
O=C(NC1CCc2ccccc21)c1cc(COc2cncc(Cl)c2)on1 (centres undefined),56.6,0,0,66.8
O=C(Nc1nc2ccccc2[nH]1)C1CC1,23,0,0,0
Cc1cc(NC(=O)Nc2ccc(F)cc2)no1,25.9,0,0,69.1
Cc1cccc(C)c1NC(=O)CN(Cc1ccc(Br)cc1)S(=O)(=O)c1ccccc1,-,0,0,-
COc1ccc(CNC(=O)C/C(C)=N/NC(=O)Cc2ccc(OC)cc2)cc1,0,0,0,0
CCN(CC)CCn1c2ccccc2c2nc3ccccc3nc21,44,50µM,0,53
COc1cc(NS(=O)(=O)c2cnc(N)nc2)cc(OC)c1,-,0,0,-
CCn1c(SCc2ccccc2Cl)nc2ccccc21,35,0,0,0
CCc1ccc(S(=O)(=O)c2nnn3c2nc(NCc2cccc(OC)c2)c2cc(Cl)ccc23)cc1,-,0,0,-
COc1cccc(NC(=O)C2CC(=O)n3cnnc3S2)c1 (centres undefined),0,0.631µM,0,0
COC(=O)CNC(=S)NC(=O)c1ccc(C(C)(C)C)cc1,32,-,0,78
CCCNC(=O)c1oc2ccc3c(c2c1C)C(=O)CC(C)(C)O3,44,0,0,50
O=C(NCCCCCCNC(=O)c1ccccc1O)c1ccccc1O,0,0,?,0
O=C(COc1ccc(Br)cc1Br)Nc1ccc(S(=O)(=O)Nc2ncccn2)cc1,-,0,0,-
CC1=C(CC(=O)c2ccccc2)C(=O)c2ccccc2C1=O,36,?,?,87
O=C(Nc1ccc2c(c1)OCO2)c1ccc([N+](=O)[O-])cc1[N+](=O)[O-],0,0,0,44
N#C/C(=C\c1ccccc1Br)C(=O)NC1CC1,0,0,0,0
O=C(NCCN1C(=O)S/C(=C\c2ccc(Cl)cc2)C1=O)C1=COCCO1,-,-,0,-
O=C(O)c1cccc(OCc2ccccc2Cl)c1,111.1,0,0,121.5
Cc1ccc(-c2nnc(SCc3ccccc3)o2)cc1,-,0,0,-
CCCC(=O)N/C(N)=N/c1nc(C)c2ccccc2n1,17,0,0,0
COc1cc(OC)cc(C(=O)NNc2nc3cc4c(cc3s2)OCO4)c1,0,0,0,0
SMILES,Cycloheximide cs,Sm TGR block,FMDV inh,Shiga inhibitor
CCc1nnc(NC(=O)C23CC4CC(CC(C4)C2)C3)s1,24,0,0,56
CCOC(=O)c1cccc(Nc2nc(-c3cccnc3)nc3ccccc23)c1,0,0,28.2µM,0
Oc1ccc(-c2n[nH]c(=S)n2-c2ccc3c(c2)OCCO3)c(O)c1,17,0,2µM,35
COc1ccc(N2C(=O)CC(Sc3ncn[nH]3)C2=O)c(OC)c1 (centres undefined),0,0.28µM,0,0
CC1OC(CC(=O)O)CC2=C1C(=O)c1c(O)cccc1C2=O (centres undefined),-,-,3.5µM,-
Cc1cccc(C)c1NC(=O)c1ccc(-c2cc(F)ccc2F)o1,-,-,0,-
CCOc1ccc(NC(=O)CC2C(=O)N(c3ccc(OC)cc3)C(=O)N2C2CCCCC2)cc1 (centres undefined),-,0,0,-
CCCCc1ccc(Nc2ncccc2C#N)cc1,58,0,0,122
CCc1ccc(CNC(=O)c2cnc3sc(N4CCCCC4)nn3c2=O)cc1,-,0,0,-
O=c1[nH]c(Nc2ccccc2)cc2ccccc12,0,16µM,0,0
Cc1ccc(-n2nc(C)c3c(C(F)(F)F)cc(-c4cccnc4)nc32)cc1Cl,-,0,0,-
O=C(CSCc1ccccc1)NCc1ccc2c(c1)OCO2,0,0,0,0
Cc1cc(Cl)ccc1N=c1ssnc1Cl,0,?,?,0
Cc1ccc2c(c1)C(N1CCCC1=O)CC(c1ccco1)N2 (centres undefined),53,10µM,0,92
Cc1oc(-c2cccc(Cl)c2)nc1CN1CCCC(C(=O)NC(C)c2ccc3c(c2)OCCO3)C1 (centres undefined),0,0,20µM,0
Cn1c(/C=C/c2ccc(Cl)cc2Cl)c([N+](=O)[O-])c(=O)n(C)c1=O,0,0,32µM,0
CCCc1ccc2oc(C(=O)N3CCC(N4CCCC(O)C4)CC3)c(C)c2c1 (centres undefined),0,?,0,0
Cc1cc(SCC(=O)OCC(=O)N2CCCC2=O)c(C)cc1Br,-,0,0,-
Nc1c(C(=O)Nc2ccc(F)cc2)sc(=S)n1-c1ccccc1F,29,0,0,60
CSc1ncc(C(=O)Nc2ccc(C)c(Cl)c2)c(-c2ccccc2)n1,-,0,0,-
CCCCCCOC(=O)c1ccc(N)cc1,42,0,0,69
COc1ccc(CCNC(=O)/C=C/c2ccc3ccccc3n2)cc1OC,14,0,28µM,0
Cc1ccc(CN2CCCn3nc(C(=O)NCC(C)c4ccccc4)cc3C2=O)cc1 (centres undefined),-,0,0,-
CCCOC(=O)c1ccc(NC(=O)C(CC)CC)cc1,40,0,0,70
Cc1noc(NS(=O)(=O)c2ccc(N/C=C/C(=O)c3ccc4c(c3)OCO4)cc2)c1C,59,0,0,120
SMILES,Cycloheximide cs,Sm TGR block,FMDV inh,Shiga inhibitor
COc1ccc(CCn2c(=O)[nH]c3cc(C(=O)N4CCN(c5ccccc5)CC4)ccc3c2=O)cc1OC,0,0,16µM,0
c1ccc2c(Oc3ccc4c(c3)OCO4)nncc2c1,29,0,0,76
O=C(NC1CCCC1)c1n[nH]c2ccccc12,43,0,0,0
COc1cccc(C(=O)Nc2ccc3[nH]ncc3c2)c1,24,0,0,0
Cc1ccc(C)c(N(CC(=O)NCCSCc2ccco2)S(C)(=O)=O)c1,0,20µM,0,0
Cc1ccc(C)c(NC(=O)c2cc(S(=O)(=O)N3CCN(c4cccc(Cl)c4)CC3)ccc2F)c1,-,0,0,-
Cn1c(NC(=O)/C=C/c2ccco2)cc(=O)n(C)c1=O,0,28.2µM,0,0
Cc1ccnc(NC(=O)CCNC(=O)c2ccc(Cl)cc2)c1,0,0,0,0
O=C(Nc1ccc(Cl)cc1F)c1cc(S(=O)(=O)NCc2ccc3c(c2)OCO3)ccc1F,-,0,0,-
CCc1ccc(NC(=O)Cn2c(=O)n(CC3CCCO3)c(=O)c3cc(OC)c(OC)cc32)cc1 (centres undefined),-,0,0,-
C/C(=N\NC(=O)c1cccc(S(=O)(=O)Nc2cccc(Cl)c2)c1)c1cccs1,0,0,0,0
